# Source: PubChem BioAssay AID504773 (Broad Institute, 2011)
# Measured potencies and affinities stand elsewhere. Unmarked numbers belong to inactive results.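 The calls were made as follows: active = polarization signal falls with dose and the fitted half-maximal concentration is at or below ten times the sample's top valid dose; inconclusive = flat curve at 30 to 70% inhibition, or poor fit; inactive = signal rises, flat within 30%, or potency beyond limit.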
# Biological target: Golgi-associated PDZ and coiled-coil motif-containing protein (Homo sapiens) (UniProt Q9HD26)
# Assay: potency against CAL PDZ-peptide interaction – biochemical, fluorescence polarization, Cerulean-tagged CAL PDZ, cherry-picks, dose response (AID 504773);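 also: 0% = DMSO neutral wells and -100% = excess unlabeled competitor peptide wells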
# Conditions: CAL PDZ-peptide binding, 1 h; series mostly up to 50 µM; activity change, negative = inhibition: at the top concentration
row,Structure (SMILES),"activity change, negative = inhibition [%]"
1,COc1ccc(Nc2cccccc2=O)cc1,7.43
2,Nc1nc2ccccc2cc1S(=O)(=O)c1ccccc1,14.9
3,CC(C)=Cc1oc2ccc([N+](=O)[O-])cc2c1N1CCOCC1,14.7
4,COc1cc(Br)c(C(=O)c2nccc3cc(OC)c(OC)cc23)cc1OC,-27.4
5,COCCOC(=O)c1c(C)oc2ccc(OS(C)(=O)=O)cc12,-40.2
6,Cc1ccc(CN(C(=O)c2ccco2)C(C(=O)NC2CCCC2)c2cccnc2)cc1 (stereo unspecified),20.8
7,Cc1cccc(C)c1NC(=S)NC(=O)c1ccc(Br)o1,-15.7
8,CCOCCCNC(=S)N1CCN(c2nc(-c3ccccc3)cs2)CC1,-0.951
9,CCOC(=O)N1CCN(Cc2nc3c(c(=O)n(C)c(=O)n3C)n2Cc2cccc(C)c2)CC1,15.9
10,O=c1c2cc3c(cc2[nH]c(=S)n1CCN1CCOCC1)OCO3,13.2
11,CC1CCN(CCCNC(=O)c2ccc3c(=O)n(Cc4ccc(Cl)cc4)c(=S)[nH]c3c2)CC1,25.8
12,Cc1ccc(NC(=O)CN(C)C(=S)NC2CC2)cc1,-2.76
13,Cc1ccc(-c2nnn(CC(=O)N(CCN3CCOCC3)C(C(=O)NC(C)(C)C)c3ccc(C)o3)n2)cc1 (stereo unspecified),7.03
14,c1ccc(CNc2nc(NCc3ccccc3)c3ccccc3n2)cc1,-10.5
15,COCc1cc(C)nc(SCc2ccccc2)c1C#N,-15.4
16,CCOC(=O)C1CCN(C(=O)C2CC(=O)N(c3ccc4c(c3)OCCO4)C2)CC1 (stereo unspecified),12.5
17,CCOC(=O)/C(N=Nc1ccc2c(c1)OCO2)=C(\C)O,-20.9
18,COC(=O)c1cccc([N+](=O)[O-])c1CS(=O)(=O)c1ccc(C)cc1,27.4

row,Structure (SMILES),"activity change, negative = inhibition [%]"
1,CS(=O)(=O)N(CC(=O)N1CCOCC1)c1cccc(F)c1,6.89
2,COC(=O)C(C(=O)OC)c1ccc(N)cc1,14.9
3,Cc1cc(SC2CCOC2=O)nc2ccccc12 (stereo unspecified),6.41
4,Cc1ccc(C(C)NC(=O)Cc2cccs2)c(C)c1 (stereo unspecified),2.57
5,COCC(=O)Nc1ccc2nc3n(c(=O)c2c1)CCCCC3,-29.6
6,CCC(=O)c1ccc(N2CCC(C)CC2)c(F)c1,14.7
7,COc1ccc(CSc2ncnc3sccc23)cc1F,1.14
8,O=C(NNC(=S)NC(=O)c1ccc(Br)cc1)c1ccc([N+](=O)[O-])cc1,5.57
9,c1cc(-c2nnc(-c3ccncc3)o2)ccn1,18.2
10,O=C(CNCc1ccccc1)Nc1ccc(F)cc1,8.72
11,CC1CCCC(C)N1/N=C/c1ccc(N(C)C)cc1 (stereo unspecified),-16.6
12,CCOC(=O)c1c(CN2CCOCC2)oc2ccc(OC(C)=O)cc12,5.04
13,CCOc1ccc(C(=O)NC2CC3CCCC(C2)N3Cc2ccccc2)cc1 (stereo unspecified),-24.1
14,Cc1ccc(S(=O)(=O)N2CCN(C(=O)N(C)C)CC2)cc1,31.8
15,Cc1cc(NC(=O)Cc2ccc(Br)cc2)no1,-28.3
16,Cn1c(=O)c2c(ncn2CC(=O)Nc2nc(-c3ccccc3Cl)cs2)n(C)c1=O,6.53
17,CC(=O)N1CCN(c2ccc(NC(=O)C(c3ccccc3)c3ccccc3)cc2)CC1,9.33
18,CCOCCCNC(=O)c1ccc2c(=O)n(Cc3ccc4c(c3)OCO4)c(=S)[nH]c2c1,5.52
